Bioassay records deposited in PubChem BioAssay by National Center for Advancing Translational Sciences (NCATS).
DT40 TDP1 CPT – qHTS for Inhibitors of human tyrosyl-DNA phosphodiesterase 1 (TDP1): qHTS in cells in presence of CPT; AID 686979, 2013; chicken DT40 Tdp1-/-;hTDP1 cells + 20 nM CPT, ATP luminescence, 48 h; Potency, µM (highest dose often 46.2 µM), actives largely listed as inhibitors; 12% of 420,000 active; note: nearly all actives have a fitted effect of over 55% in size
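Chicken DT40 Tdp1-/- cells stably complemented with human TDP1 were seeded at 400 cells/well in medium containing 20 nM camptothecin, exposed to pin-transferred compounds, and grown at 37 °C for at least 48 hr. Viability was read as ATP luminescence.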
Gal4-VP16 FLuc – VP16 counterscreen qHTS for inhibitors of ROR gamma transcriptional activity; Potency, µM (doses to about 53.6 µM), actives largely listed as inhibitors; AID 2546, 2010; 3.5% of 310,000 active; Drosophila S2 Gal4-VP16 UAS-luciferase, luminescence, 20 h;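 note: Gal4-VP16 expression switched on by copper sulfate through the metallothionein promoter; nearly all actives have a fitted effect of over 50% in size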
ELG1 repair inh – qHTS screen for small molecules that inhibit ELG1-dependent DNA repair in human embryonic kidney (HEK293T) cells expressing luciferase-tagged ELG1; 2.3% of 330,000 active; HEK293T ELG1-luciferase reporter, luminescence, 16 h; DNA damage induced by 5-fluorouridine; AID 504467, 2011; Potency, µM (titrated, usually from 46.1 µM), usual class: inhibitors; note: nearly all actives have a fitted effect of over 55% in size
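Reporter activity after DNA damage by 5-fluorouridine is monitored. Compound-treated cells incubate 16 hr at 37 °C, then ONE-Glo is added for 30 min before luminescence reading.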
DT40 TDP1 no CPT – qHTS for Inhibitors of human tyrosyl-DNA phosphodiesterase 1 (TDP1): qHTS in cells in absence of CPT | 15% of 420,000 active | DT40 Tdp1-/- hTDP1 cells, no CPT, ATP luminescence, 48 h | AID 686978, 2013 | Potency, µM (highest dose often 46.2 µM), hits mostly inhibitors; note: nearly all actives have a fitted effect of over 55% in size
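Growth of hTDP1-complemented DT40 Tdp1-knockout cells is measured by ATP luminescence after at least 48 hr compound exposure at 37 °C, with DMSO substituting for the 20 nM CPT used in the parallel screen.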
RORgamma inh – qHTS for inhibitors of ROR gamma transcriptional activity; Nuclear receptor ROR-gamma (Mus musculus), P51450; Drosophila S2 Gal4-RORgamma UAS-luciferase reporter, 20 h; Potency, µM (titrated, usually from 53.6 µM), most hits filed as inhibitors; 5.4% of 310,000 active; AID 2551, 2010; note: nearly all actives have a fitted effect of over 60% in size
Target sequence (P51450 whole entry, looked up, the tested form may be a part): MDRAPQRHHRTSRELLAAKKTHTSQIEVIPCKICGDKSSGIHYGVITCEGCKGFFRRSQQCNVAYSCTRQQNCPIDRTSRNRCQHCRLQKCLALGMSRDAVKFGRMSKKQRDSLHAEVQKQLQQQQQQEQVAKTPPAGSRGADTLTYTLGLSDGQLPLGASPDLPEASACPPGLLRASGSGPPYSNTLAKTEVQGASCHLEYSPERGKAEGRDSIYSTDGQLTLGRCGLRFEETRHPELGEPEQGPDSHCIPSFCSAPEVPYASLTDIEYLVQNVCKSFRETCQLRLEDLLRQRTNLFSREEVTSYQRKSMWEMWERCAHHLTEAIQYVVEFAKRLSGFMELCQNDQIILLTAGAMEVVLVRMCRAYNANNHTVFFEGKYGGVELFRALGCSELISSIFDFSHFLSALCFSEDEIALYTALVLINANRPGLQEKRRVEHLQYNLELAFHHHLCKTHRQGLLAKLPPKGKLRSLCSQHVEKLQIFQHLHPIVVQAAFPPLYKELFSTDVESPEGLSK
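Drosophila Schneider cells stably carrying a metallothionein-driven Gal4 DBD–ROR gamma fusion and a UAS-Photinus luciferase reporter were exposed to compound for 1 hr, then induced with copper sulfate (700 uM final) for 20 hr at ambient temperature before luminescence reading.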
IL-1B inflam inh – qHTS for Inhibitors of Inflammasome Signaling: IL-1-beta AlphaLISA Primary Screen; THP-1 LPS/ATP IL-1B secretion, AlphaLISA, 16 h; active compounds read low; activity change, % at 57.5 µM; 4.7% of 360,000 active; AID 743279, 2014; in the data active = activity change below about -50%; inconclusive = mostly about -30% to -49%
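THP-1 cells pretreated 1 hr with compounds (up to 57.5 uM final), then stimulated with LPS (250 ng/mL final) plus ATP (1.25 mM final); secreted IL-1B measured by AlphaLISA after 16 hr, decreased signal indicating inhibition.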
Numbers stand for hits; i = inactive; ? = inconclusive; nt = not tested or not shown; [ ] = another dose, or the depositor's remark. An excerpt weighted towards active compounds, which were near 21% of everything screened. Unless noted, calls come from the whole dose curve; as a rule, active = well fitted curve in the direction sought with a large enough effect; inconclusive = small, poorly fitted or top-dose-only effect, or another doubt; inactive = no such curve, though single readings can be large; an effect the other way counts as inactive or inconclusive.

SMILES	DT40 TDP1 CPT	Gal4-VP16 FLuc	ELG1 repair inh	DT40 TDP1 no CPT	RORgamma inh	IL-1B inflam inh
O=[N+]([O-])c1cc(S(=O)(=O)N2CCOCC2)ccc1N1CCCC1	i	i	i	i	?	i
COc1ccc(/C=C/C(=O)Nc2nc3n(n2)C(c2ccc(F)cc2)C=C(c2ccccc2)N3)cc1 (stereo not drawn)	5.2µM	nt	nt	3.7µM	nt	nt
Cc1ccc(-c2csc(/C=C3\SC(C)C(=O)N3CC(=O)Nc3ccccc3F)n2)cc1 (stereo not drawn)	?	i	i	?	i	i
Cc1cccc(-n2nnc(C(=O)NCc3ccc4c(c3)OCO4)c2N)c1	?	i	i	?	?	i
CCOc1ccc(NC(=O)Cn2c(=O)n(Cc3nc(-c4ccccc4)no3)c(=O)c3ccccc32)cc1	i	nt	nt	?	nt	nt
COc1ccc(NC(=O)NCc2ccco2)cc1OC	i	i	i	i	i	i
Cc1ccc(Nc2nc3ccc(C)cc3nc2-n2nc(C)cc2C)c(C)c1	i	nt	nt	i	nt	nt
N#CC1=C(N)OC2=C(CC/C2=C\c2ccccc2)C1c1ccccc1 (stereo not drawn)	13µM	i	i	10µM	?	i
Cc1ccc(OCC(=O)N2CCOCC2)cc1C	i	i	?	i	i	i
CCc1ccc(NC(=O)c2ccc(F)c(S(=O)(=O)N(C)C3CCCCC3)c2)cc1	?	nt	nt	21µM	nt	nt
Cc1ccc(-n2ncc3c(NCc4cccnc4)ncnc32)cc1C	20.6µM	?	?	?	i	i
O=[N+]([O-])c1cccc(-c2ccc(/C=N/NC(=S)NCc3ccco3)o2)c1	23µM	3.2µM	?	16µM	0.45µM	i
O=[N+]([O-])c1ccc(N/N=C2\CC3CC=CC23)cc1 (stereo not drawn)	23.1µM	i	i	?	?	?
Cc1ccc(NC(=O)/C(=C\c2ccc3c(c2)OCO3)NC(=O)c2ccco2)cc1	i	i	i	i	i	i
O=C(COc1ccccc1)NCCc1csc(-c2ccc(F)cc2)n1	15µM	nt	nt	?	nt	nt
CC1=Nc2cc(C(=O)NCCN3CCOCC3)ccc2Sc2c(C)ccc(C)c21	16µM	i	i	13µM	i	i
NC(=O)CC(NC(=O)c1ccc(Br)cc1)c1ccc(NC2CCCCC2)c([N+](=O)[O-])c1 (stereo not drawn)	14.6µM	i	i	16.4µM	?	i
O=c1c2ccccc2[nH]c(=S)n1CCN1CCc2ccccc2C1	i	?	i	i	11µM	i
CSc1ccccc1NC(=O)Nc1ccc(Cl)cc1	21µM	i	?	i	i	?
COc1ccc(C2CC(c3ccccc3)=NN2C(=O)COC(=O)c2ccc(S(C)(=O)=O)cc2)cc1 (stereo not drawn)	i	nt	?	?	nt	i
COc1cc2cnc(-c3ccsc3)cc2cc1OC	?	nt	?	?	nt	i
CC(C)Cn1c(N)c(C(=O)COC(=O)c2cc(F)cc(F)c2)c(=O)n(C)c1=O	i	i	18.3µM	?	?	i
NC(=O)COC(=O)c1cc(-c2ccco2)nc2ccccc12	i	i	?	i	i	i
CCOc1ccc(CCNC(=O)c2cc(C)nn2-c2ccccc2)cc1	?	i	?	?	i	i
C=CCOc1ccccc1/C=N/NC(=O)Cc1ccc(C)cc1	i	?	i	?	11.2µM	i
SMILES	DT40 TDP1 CPT	Gal4-VP16 FLuc	ELG1 repair inh	DT40 TDP1 no CPT	RORgamma inh	IL-1B inflam inh
O=C1c2ccccc2C(=O)N1CC(=O)N1c2ccccc2CCc2ccccc21	i	i	i	?	i	i
CNC(=O)c1ccc(Nc2nnc(-c3ccc(C)c(S(=O)(=O)N4CCCCC4)c3)c3ccccc23)cc1	i	nt	nt	i	nt	nt
COc1cc(NS(=O)(=O)c2ccc(N/C=C\C(=O)c3ccc(C)cc3)cc2)nc(OC)n1	12µM	nt	nt	21µM	nt	i
Cc1cc(C)cc(NC(=O)CSc2ccc(-c3ccccn3)nn2)c1	16µM	i	i	?	i	i
COCCN(CC(=O)Nc1ccccc1C(F)(F)F)C(=O)/C=C/c1cc(Cl)c2c(c1)OCCO2	?	nt	nt	?	nt	i
COc1cc(NC(=O)c2cc(C3CC3)nc3c2c(C)nn3-c2ccc(C)cc2)cc(OC)c1	?	nt	nt	6.5µM	nt	nt
Cc1cc(C)n2nc(CNS(=O)(=O)c3cccc([N+](=O)[O-])c3)nc2n1	i	i	i	i	i	i
C/C(=N/Nc1nc(-c2ccccc2)cc(-c2ccc(F)cc2)n1)c1cccc(N)c1	?	14µM	7.3µM	?	11µM	-61
CN(CC(=O)Nc1ccccc1Br)C(=O)CCSc1ccc(F)cc1	?	nt	i	13µM	nt	i
CC(C)N(Cc1ccccc1)C(=O)CN1C(=O)NC2(CCOc3ccccc32)C1=O (stereo not drawn)	i	nt	i	i	nt	i
COc1cc(C2Nc3ccc4ncccc4c3C3=C2C(=O)CCC3)cc(OC)c1O (stereo not drawn)	5.2µM	i	i	5.2µM	2.8µM	i
CC1(c2ccccc2)NC(=O)N(CC(=O)NNC(=O)c2ccccc2)C1=O (stereo not drawn)	i	nt	i	i	nt	i
CCN1C(=O)[C@H]2[C@@H](c3ccc(-c4cccc(Cl)c4)c(OC)c3)N3CCC[C@@]3(C(=O)OC)[C@H]2C1=O	13µM	nt	i	9.2µM	nt	-50.9
CSCCC(NC(=O)c1ccco1)C(=O)NNC(=O)c1n[nH]c(=O)c2ccccc12 (stereo not drawn)	?	nt	i	i	nt	i
CSc1ccc(NC(=O)Nc2ccccc2C(N)=O)cc1	13µM	i	?	?	i	i
CCCc1cc(=O)[nH]c(SCC(=O)Nc2cc(S(=O)(=O)N3CCCCC3)ccc2Cl)n1	i	nt	nt	i	nt	i
CC(=O)Nc1cccc(/C(C)=N/NC(=O)c2ccc(NS(=O)(=O)c3cccs3)cc2)c1	i	i	i	i	i	i
CN(CC(=O)Nc1ccc(Cl)c(C(F)(F)F)c1)C(=O)c1cc(-c2ccncc2)nc2ccccc12	?	nt	?	18.4µM	nt	-96.0
O=C(CSc1nnc(C2CCCCC2)n1-c1ccccc1)NCc1ccco1	?	i	i	8.2µM	i	i
COc1ccc(C(NC(=O)C2CCN(CCOc3ccc(Cl)cc3)CC2)c2cccs2)cc1 (stereo not drawn)	?	nt	nt	?	nt	-71
Cc1cccc(NS(=O)(=O)c2ccc(-n3cccn3)cc2)c1C	13µM	i	i	7.3µM	i	i
O=C(NCC(c1cccs1)N1CCOCC1)c1cc(F)cc(F)c1 (stereo not drawn)	20.6µM	nt	nt	14.6µM	nt	i
Cc1nn(C(=O)c2cccc(F)c2)c(C)c1S(=O)(=O)N1CCCCCC1	i	nt	nt	i	nt	nt
CCC(=O)Nc1sc2c(c1C(N)=O)CCN(Cc1ccccc1)C2	i	i	?	?	i	i
